Source: PubChem BioAssay AID1159580 (chemical genetic matrix, 2015)
Out of some 5,500 compounds screened, about 2,000 (36%) were called active. About 18% were inconclusive and are not listed. Rule as the data show it: active = normalized growth mostly below about 0.91 (no sharp cut-off); inconclusive = no clear call, values can overlap the other calls; inactive = mostly above about 0.92. Some of the results follow.

Experiment: chemical genetic growth profiling, strain panel (AID 1159580);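 also: tested at 20 µM; growth read once vehicle control cultures reached saturation at 30 °C; 1 = growth at the plate median or of vehicle wells; lower values mean less growth of the strain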
Details: growth OD

Measured: normalized growth

CC1(C)OC(=O)NC1=O
inactive: S. cerevisiae deletion strains, locus YJR075W, strain HOC1, hits give low values 0.981 | S. cerevisiae deletion strains, locus YKL009W, strain mrt4, hits give low values 0.966 | S. cerevisiae deletion strains, locus YKL068W, hits give low values 0.988 | S. cerevisiae deletion strains, locus YKL085W, strain MDH1 (second series), hits give low values 1.06 | S. cerevisiae deletion strains, locus YKL085W, strain MDH1, hits give low values 1.06 | S. cerevisiae deletion strains, locus YKL160W, strain elf1, hits give low values 1.01 | S. cerevisiae deletion strains, locus YKR001C, strain vps1, hits give low values 1.01 | S. cerevisiae deletion strains, locus YKR026C, strain gcn3, hits give low values 0.994 | S. cerevisiae deletion strains, locus YKR091W, strain srl3, hits give low values 1.01 | S. cerevisiae deletion strains, locus YLL001W, strain dnm1, hits give low values 1.02 | S. cerevisiae deletion strains, locus YLL026W, hits give low values 1.01 | S. cerevisiae deletion strains, locus YLL041C, strain sdh2, hits give low values 1.01 | S. cerevisiae deletion strains, locus YLR027C, strain aat2, hits give low values 1.01 | S. cerevisiae deletion strains, locus YLR039C, strain RIC1, hits give low values 1.02 | S. cerevisiae deletion strains, locus YLR058C, strain SHM2, hits give low values 0.983 | S. cerevisiae deletion strains, locus YLR102C, strain apc9, hits give low values 0.981 | S. cerevisiae deletion strains, locus YLR113W, strain HOG1, hits give low values 1.02 | S. cerevisiae deletion strains, locus YLR221C, strain rsa3, hits give low values 0.991 | S. cerevisiae deletion strains, locus YLR258W, strain gsy2, hits give low values 1 | S. cerevisiae deletion strains, locus YLR262C, strain YPT6 (second series), hits give low values 1.03 | S. cerevisiae deletion strains, locus YLR262C, strain YPT6, hits give low values 0.97 | S. cerevisiae deletion strains, locus YLR268W, strain sec22, hits give low values 0.989 | S. cerevisiae deletion strains, locus YLR320W, strain mms22, hits give low values 0.975 | S. cerevisiae deletion strains, locus YLR330W, strain CHS5, hits give low values 0.996 | S. cerevisiae deletion strains, locus YLR342W, strain FKS1 (second series), hits give low values 1.04 | S. cerevisiae deletion strains, locus YLR342W, strain FKS1, hits give low values 1.02 | S. cerevisiae deletion strains, locus YLR357W, strain rsc2, hits give low values 1.03 | S. cerevisiae deletion strains, locus YLR370C, strain arc18, hits give low values 1.02 | S. cerevisiae deletion strains, locus YLR371W, strain rom2, hits give low values 0.98 | S. cerevisiae deletion strains, locus YLR384C, strain iki3, hits give low values 1.01 | S. cerevisiae deletion strains, locus YLR418C, strain cdc73, hits give low values 0.958 | S. cerevisiae deletion strains, locus YML016C, strain PPZ1, hits give low values 0.997 | S. cerevisiae deletion strains, locus YML032C, strain rad52, hits give low values 0.98 | S. cerevisiae deletion strains, locus YML120C, strain ndi1, hits give low values 1.02 | S. cerevisiae deletion strains, locus YML124C, strain tub3, hits give low values 0.983 | S. cerevisiae deletion strains, locus YMR058W, strain fet3, hits give low values 1.03 | S. cerevisiae deletion strains, locus YMR078C, strain ctf18, hits give low values 0.971 | S. cerevisiae deletion strains, locus YMR125W, strain sto1, hits give low values 1.05 | S. cerevisiae deletion strains, locus YMR129W, hits give low values 1.01 | S. cerevisiae deletion strains, locus YMR205C, strain PFK2, hits give low values 1.02 | S. cerevisiae deletion strains, locus YMR223W, strain ubp8, hits give low values 0.964 | S. cerevisiae deletion strains, locus YMR231W, strain pep5, hits give low values 1.01 | S. cerevisiae deletion strains, locus YMR263W, strain SAP30, hits give low values 0.981 | S. cerevisiae deletion strains, locus YMR307W, strain GAS1, hits give low values 1.05 | S. cerevisiae deletion strains, locus YNL067W, strain RPL9B, hits give low values 0.972 | S. cerevisiae deletion strains, locus YNL071W, strain lat1, hits give low values 1 | S. cerevisiae deletion strains, locus YNL153C, strain GIM3, hits give low values 0.989 | S. cerevisiae deletion strains, locus YNL183C, strain NPR1, hits give low values 0.975 | S. cerevisiae deletion strains, locus YNL209W, strain ssb2, hits give low values 0.996 | S. cerevisiae deletion strains, locus YNL233W, strain BNI4, hits give low values 0.983 | S. cerevisiae deletion strains, locus YNL248C, strain rpa49, hits give low values 1.07 | S. cerevisiae deletion strains, locus YNL250W, strain rad50, hits give low values 0.967 | S. cerevisiae deletion strains, locus YNL271C, strain bni1, hits give low values 0.966 | S. cerevisiae deletion strains, locus YNL298W, strain CLA4, hits give low values 0.971 | S. cerevisiae deletion strains, locus YNL307C, strain MCK1, hits give low values 0.983 | S. cerevisiae deletion strains, locus YNL322C, strain KRE1 (second series), hits give low values 1.01 | S. cerevisiae deletion strains, locus YNL322C, strain KRE1, hits give low values 1.01 | S. cerevisiae deletion strains, locus YNR049C, strain mso1, hits give low values 1.01 | S. cerevisiae deletion strains, locus YNR052C, strain pop2, hits give low values 0.971 | S. cerevisiae deletion strains, locus YOL006C, strain TOP1, hits give low values 0.926 | S. cerevisiae deletion strains, locus YOL012C, strain htz1 0.866 | S. cerevisiae deletion strains, locus YOL147C, strain pex11, hits give low values 0.973 | S. cerevisiae deletion strains, locus YOR001W, strain rrp6, hits give low values 1.02 | S. cerevisiae deletion strains, locus YOR061W, strain CKA2, hits give low values 0.994 | S. cerevisiae deletion strains, locus YOR069W, strain VPS5, hits give low values 0.991 | S. cerevisiae deletion strains, locus YOR070C, strain gyp1, hits give low values 0.999 | S. cerevisiae deletion strains, locus YOR080W, strain dia2, hits give low values 1.02 | S. cerevisiae deletion strains, locus YOR083W, strain WHI5, hits give low values 0.987 | S. cerevisiae deletion strains, locus YOR106W, strain vam3, hits give low values 1.03 | S. cerevisiae deletion strains, locus YOR136W, strain idh2, hits give low values 0.974 | S. cerevisiae deletion strains, locus YOR144C, strain elg1, hits give low values 0.976 | S. cerevisiae deletion strains, locus YOR184W, strain ser1, hits give low values 0.966 | S. cerevisiae deletion strains, locus YOR231W, strain MKK1, hits give low values 1.04 | S. cerevisiae deletion strains, locus YOR265W, strain rbl2, hits give low values 1.01 | S. cerevisiae deletion strains, locus YOR270C, strain vph1, hits give low values 1.07 | S. cerevisiae deletion strains, locus YOR290C, strain snf2, hits give low values 1.02 | S. cerevisiae deletion strains, locus YOR316C, strain cot1, hits give low values 0.98 | S. cerevisiae deletion strains, locus YPL051W, strain arl3, hits give low values 1.01 | S. cerevisiae deletion strains, locus YPL078C, strain atp4, hits give low values 1.01 | S. cerevisiae deletion strains, locus YPL106C, strain sse1, hits give low values 0.997 | S. cerevisiae deletion strains, locus YPL240C, strain hsp82, hits give low values 0.996 | S. cerevisiae deletion strains, locus YPL256C, strain CLN2, hits give low values 1.08 | S. cerevisiae deletion strains, locus YPR119W, strain clb2, hits give low values 0.977 | S. cerevisiae deletion strains, locus YPR141C, strain kar3, hits give low values 0.958 | S. cerevisiae deletion strains, locus YPR163C, strain tif3, hits give low values 0.982 | S. cerevisiae deletion strains, locus YPR167C, strain met16, hits give low values 0.972 | S. cerevisiae deletion strains, strain wtn01, hits give low values 0.982 | S. cerevisiae strains, strain wild type, hits give low values 0.998
